About 14,000 (4.5%) of roughly 310,000 compounds showed an effect of 50% or more. The effect is printed as a negative number. The full list was thinned out, with strong results kept by preference.
Each compound was assayed against human ether-à-go-go-related gene (hERG) potassium channel (human, UniProt Q12809) (assay: primary screen, population patch clamp on CHO cells stably expressing hERG; higher = less effect of the substance).
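Note: peak tail current of the secondary pulse compared with the same well before compound.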

Chain of human ether-à-go-go-related gene (hERG) potassium channel (Q12809 whole entry, looked up): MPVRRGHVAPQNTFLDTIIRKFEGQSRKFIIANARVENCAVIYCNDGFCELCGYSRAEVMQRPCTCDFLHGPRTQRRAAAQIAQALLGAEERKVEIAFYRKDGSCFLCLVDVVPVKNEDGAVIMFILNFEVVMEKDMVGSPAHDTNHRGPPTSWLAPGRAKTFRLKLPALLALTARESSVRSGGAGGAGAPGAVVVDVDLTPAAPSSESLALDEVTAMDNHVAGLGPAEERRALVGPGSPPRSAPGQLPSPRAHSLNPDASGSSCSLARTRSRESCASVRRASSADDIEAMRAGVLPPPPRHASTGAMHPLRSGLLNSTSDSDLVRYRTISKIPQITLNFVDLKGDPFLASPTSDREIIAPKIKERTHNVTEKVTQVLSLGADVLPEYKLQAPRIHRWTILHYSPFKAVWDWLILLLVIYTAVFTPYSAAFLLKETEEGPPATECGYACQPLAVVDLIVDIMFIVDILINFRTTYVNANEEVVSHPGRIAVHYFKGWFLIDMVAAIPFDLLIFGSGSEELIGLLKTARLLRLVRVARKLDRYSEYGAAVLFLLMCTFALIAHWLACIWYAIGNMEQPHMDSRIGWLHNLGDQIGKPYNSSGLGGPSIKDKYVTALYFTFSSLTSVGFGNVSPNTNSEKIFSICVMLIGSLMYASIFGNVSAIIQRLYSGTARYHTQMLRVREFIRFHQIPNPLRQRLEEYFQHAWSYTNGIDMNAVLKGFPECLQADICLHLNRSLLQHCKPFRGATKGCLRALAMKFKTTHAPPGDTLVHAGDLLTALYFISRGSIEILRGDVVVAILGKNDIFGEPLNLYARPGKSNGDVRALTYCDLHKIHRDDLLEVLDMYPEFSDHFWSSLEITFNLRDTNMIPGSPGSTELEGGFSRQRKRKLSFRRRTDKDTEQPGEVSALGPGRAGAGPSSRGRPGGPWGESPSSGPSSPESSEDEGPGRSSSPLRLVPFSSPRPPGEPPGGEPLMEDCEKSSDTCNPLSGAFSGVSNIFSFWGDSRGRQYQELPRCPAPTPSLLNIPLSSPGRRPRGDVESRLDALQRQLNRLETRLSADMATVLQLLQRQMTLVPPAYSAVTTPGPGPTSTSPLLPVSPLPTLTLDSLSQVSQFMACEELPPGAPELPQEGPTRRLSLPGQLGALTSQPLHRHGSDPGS

Compound	hERG current change (%, negative = inhibition) at 10uM [%]
Cc1nn(C)c(Oc2cccc(Cl)c2)c1C#N	8.31
CCCN(CCC)c1nc(-c2ccccn2)nc2ccccc12	-74.4
OC(CN1CCCCC1)Cn1c2ccc(Cl)cc2c2cc(Cl)ccc21 (centres unmarked)	-29.6
CCCCCOc1ccc(CSc2ncn[nH]2)cc1	-17.4
Cc1ccc2[nH]c3c(=O)n(CCN4CCOCC4)cnc3c2c1	-17.5
COc1ccc(OC)c(N(CC(=O)NCCSCc2ccco2)S(=O)(=O)c2ccccc2)c1	-69.2
Cc1cc(N2C(=O)C(O)=C(C(=O)c3ccco3)C2c2ccc(Cl)cc2)no1 (centres unmarked)	-6.77
CC(C)n1nc(C(=O)NNC(=O)c2ccncc2)c2ccccc2c1=O	3.56
Cc1onc(-c2c(Cl)cccc2Cl)c1C(=O)NCc1cccs1	-9.65
CCOC(=O)C1(CC2CCCCO2)CCN(Cc2cn[nH]c2-c2cccc(F)c2)CC1 (centres unmarked)	-53.9
COc1ccc2nc(Nc3nc(CSc4nnnn4-c4ccccc4)cc(=O)[nH]3)nc(C)c2c1	-42.1
O=C(COC(=O)Cc1ccsc1)NCc1ccc(Cl)cc1	10.6
CC1Cc2nc(SCC(=O)Nc3nc4ccccc4s3)n(C)c(=O)c2S1 (centres unmarked)	-20.1
Cc1cc(C)n(-c2nc(C)nc(NCc3ccccc3)n2)n1	-86.9
CS(=O)(=O)O.O.Oc1ccc2c3c1O[C@H]1c4oc5ccccc5c4C[C@@]4(O)[C@@H](C2)N(CC2CC2)CC[C@]314	-76.9
N#Cc1ccc(-c2csc(NNC(=O)c3ccccc3)n2)cc1	0.0899
Cc1cc(C(=O)CSc2nnc(NCc3ccccc3)s2)c(C)n1C	-9.15
Cc1c(-c2cc(C(=O)O)no2)cnn1C	32.4
Cc1ccc(-c2nn3c(C)nnc3c3ccccc23)cc1S(=O)(=O)NC(C)c1ccccc1 (centres unmarked)	-50.8
C=CCN1C(=O)c2ccc(C(=O)N3CCN(S(=O)(=O)c4ccccc4Br)CC3)cc2C1=O	-41.2
O=c1nc2ccccc2c2n1CC(CN1CCN(C(c3ccccc3)c3ccccc3)CC1)N2 (centres unmarked)	-81.4
O=C1C(=O)N(CCN2CCOCC2)C(c2ccccc2F)/C1=C(\O)c1ccc(S(=O)(=O)N2CCOCC2)cc1 (centres unmarked)	11.5

Compound	hERG current change (%, negative = inhibition) at 10uM [%]
COC(=O)Cn1c(SCc2ccccc2)nc2ccccc21	-13.8
CCC(=O)N1CCN(CCN=CC2=C(O)CC(c3cccs3)CC2=O)CC1 (centres unmarked)	-9.43
Cc1oc(-c2ccc(-c3ccccc3)cc2)nc1CN(CCO)C(C)C	-44.1
Cc1ccc(S(=O)(=O)N(CC(=O)Nc2cccnc2)c2cccc([N+](=O)[O-])c2)cc1	-56.6
Cc1ccccc1OCCN1CCCC1	7.01
O=C(CCc1nnc2n(Cc3ccc(F)cc3)c(=O)c3ccccc3n12)NCCCN1CCOCC1	-16.4
COC(=O)CSc1nc2nc(C)cc(C)n2n1	4.29
OCC1(Cc2ccc(Cl)cc2)CCN(Cc2ccc3nsnc3c2)CC1	-61.5
CCN1CCN(CCCNC(=O)c2cc3c(s2)-c2ccccc2OC3)CC1	-66.7
CCCCc1cc(=O)oc2c(CN3CCCC3)c(O)c(Cl)cc12	-20.9
Cc1cccc(N2C(S)=C(C#N)C(=O)NC2c2cccs2)c1 (centres unmarked)	13
O=C(O)C(=O)O.Oc1ccccc1CN1CCN(C(O)(c2ccccc2)c2ccccc2)CC1	-46
Cc1[nH]c2ccccc2c1/C=N/NC(=O)CNC(=O)Cc1ccccc1	15.5
O=C(NCCCn1ccnc1)c1noc2c1CCCC2	-41.8
Cc1cc(NC(=O)CN2C(=O)NC(C)(c3ccccc3)C2=O)no1 (centres unmarked)	-55.5
COCCN(Cc1nc(-c2ccc(-c3ccccc3)cc2)oc1C)C(C)C	-71.4
Cc1ccc2c(c1)C1CN(C)CCC1N2C(=O)c1cccc(S(=O)(=O)N(C)C)c1.c1ccccc1 (centres unmarked)	-25
COC(=O)c1ccccc1OCC(=O)N1CCN(c2ccc(F)cc2)CC1	-44.9
CNC(=S)NNC(=O)c1c(C)nc2cc(C)ccn12	7.15
CCOC(=O)N1CCN(C(=O)c2cc3cc(C)ccc3[nH]2)CC1	-7.43
C=C(C)c1cccc(C(C)(C)NC(=O)N2CCN(CC(N)=O)CC2)c1	11.3
COc1cc([N+](=O)[O-])ccc1NC(=O)NCc1ccco1	10.9

Compound	hERG current change (%, negative = inhibition) at 10uM [%]
COCCNc1nc(N)c([N+](=O)[O-])c(NC2CCCCC2)n1	4.56
Cc1cc(C)n2nc(NCc3ccccc3)nc2n1	-9.34
O=C1CC(c2cccc([N+](=O)[O-])c2)c2c(ccc3ccccc23)N1 (centres unmarked)	10.3
Cc1c(CN2CCC(CO)(CCOc3ccccc3)CC2)[nH]c2ccc(Cl)cc12	-71
COc1ccc(C[C@@H]2CN3C(=NC[C@@H]3C)N2CCNC(=O)c2ccc(C)c(Br)c2)cc1	-71.4
Cc1nc2cc(C(=O)NCCN3CCOCC3)ccc2n1-c1ccc(F)cc1F	-3.86
COc1ccccc1NC(=O)N1CCC(NC(=O)C2CCCCC2)CC1	5.27
CC(C)NC(=O)[C@]1(C)CCC[C@@]2(C)C3CC[C@@]4(C)C[C@]3(CCC21)CC4=O (some centres unmarked)	6.23
Cc1ccc(NC(=O)CSc2nnc(-c3cnccn3)n2Cc2ccco2)cc1	-21.3
O=C(NCCCN1CCCC1=O)c1cc(S(=O)(=O)N2CCOCC2)ccc1Cl	13.9
NC(=O)NCCCC(=O)OCC(=O)c1ccc2ccccc2c1	13.4
COc1ccccc1NC(=O)c1ccc(Br)o1	-6.16
CCOC(=O)N1CCN(C(=O)CCc2c(C)nc3nc(C)nn3c2C)CC1	-22
Cc1ccc(N2C(=O)CC(Sc3ncn[nH]3)C2=O)cc1C (centres unmarked)	14.2
CC(C)Cn1c(N)c(C(=O)COC(=O)C2=COCCO2)c(=O)n(C)c1=O	14.1
CCCNC(=O)C1(CC2CC(c3ccccc3)=NO2)CCN(C(=O)Cc2ccc(F)cc2)CC1 (centres unmarked)	-64.6
Cn1c(CCN2CCCCC2)nc2cc(NC(=O)COc3ccc(Cl)cc3)ccc21	-84.8
CCN1CCN(CCc2nc3cc(NC(=O)COc4ccc(Cl)cc4)ccc3n2C)CC1	-67.6
CCN(CC1COc2ccccc2O1)C(=S)NC1CC2CCC1C2 (centres unmarked)	1.34
c1ccc(CN2CCN(c3nc4ccccc4c4ccccc34)CC2)cc1	-3.19
Cc1nc2scc(C)n2c(=O)c1S(=O)(=O)NCCc1ccc(Cl)cc1	7.69
CCOc1ccccc1CNC(=O)CCC(=O)N1Cc2ccccc2Oc2ncccc21	-3.62

Compound	hERG current change (%, negative = inhibition) at 10uM [%]
COc1cccc2c1OCC(CN1CCN(CCC(C)C)C(CCO)C1)=C2 (centres unmarked)	-3.37
COC(=O)c1cccc(C(=O)N2CCC(CO)(Cc3ccccc3Cl)CC2)c1	-23.1
COc1ccc(N2CCN(CCN3C(=O)c4ccccc4C3=O)CC2)cc1	17.6
Cc1nn(CC#N)c(=O)n1-c1ccccc1F	10.8
COC(=O)c1cc(S(=O)(=O)NCCc2ccc(Cl)cc2)c[nH]1	-3.4
CC(=O)N1CCN(C(=O)CNC(=O)c2ccc(Br)o2)CC1	22.2
Cc1ccc(-n2nnnc2-c2ccco2)cc1	-2.37
CCn1c(SCC(=O)Nc2nc(C)cs2)nnc1-c1ccoc1C	-1.96
COc1ccccc1N1CCN(Cc2ccc3c(c2)OCO3)CC1	-20.1
Brc1ccccc1OCCOc1cccc2cccnc12	14.1
O=C(NCCN1CCOCC1)c1cc(-c2ccc(Br)cc2)on1	-22
O=C(COc1ccc([N+](=O)[O-])cc1)Nc1ccc(N2CCN(C(=O)c3ccco3)CC2)cc1	6.27
COCC(C)NS(=O)(=O)c1ccccc1 (centres unmarked)	12.7
CCOC(=O)c1ccc(S(=O)(=O)NNC(=O)COc2cccc(C)c2)cc1	34.6
OC(CNCc1ccccc1)(c1ccc(F)cc1)c1ccc(F)cc1	-38.1
Cc1ccc2nc(N(CCCN(C)C)C(=O)c3ccc(S(=O)(=O)N4CCOCC4)cc3)sc2c1.Cl	-33.9
Br.Cn1c(=N)n(CC(=O)c2ccc(Cl)c(Cl)c2)c2ccccc21	-64.1
Cc1ccc2c(c1)nc(NCCCO)n2C	-3.54
CN(CCOc1ccccc1)C(=O)c1ccc(F)c(S(=O)(=O)N2CCOCC2)c1	-10.8
COc1ccc(C)cc1NC(=O)c1ccc2c(SCC(=O)O)c3c(nc2c1)CCCC3	10.9
